# Where a name gives a salt, the structure may show the parent alone.
# Test system: Saccharomyces cerevisiae BY4741 SeMeCo community
# Assay: z-score of subpopulation abundance vs DMSO median, subpopulation auxotrophic for LU; higher = larger share of this subpopulation than in DMSO controls
# Conditions: 10 µM; 24 h; SM minimal medium; subpopulation (auxotrophy): LU
# Outline: (§1)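 Scoring was based on each subpopulation's abundance, expressed as a z-score against the vehicle-well median. A Saccharomyces cerevisiae BY4741 community with four plasmids, each restoring one auxotrophy and encoding a distinct fluorescent protein, was pre-grown overnight to OD600 1.0, diluted to 0.3, and added at 70 µl to 384-well plates acoustically predosed with library drugs (10 µM final). It then grew 24 h in minimal SM medium before paraformaldehyde fixation and automated confocal microscopy, with single-auxotroph fluorescent strains setting thresholds and autofluorescence correction.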
row,SMILES,z-score of subpopulation abundance
1,CN(Cc1cnc2nc(N)nc(N)c2n1)c1ccc(C(=O)N[C@@H](CCC(=O)O)C(=O)O)cc1 [Methotrexate],-1.77
2,CCC[S+]([O-])c1ccc2[nH]c(NC(=O)OC)nc2c1 (stereo unspecified) [Albendazole Oxide],-0.51
3,COC(=O)C1=C(C)NC(C)=C(C(=O)OC)C1c1ccccc1[N+](=O)[O-] [Nifedipine],0.14

# Test system: Saccharomyces cerevisiae BY4741 SeMeCo community
# Assay: z-score of subpopulation abundance vs DMSO median, subpopulation auxotrophic for LM; higher = larger share of this subpopulation than in DMSO controls
# Conditions: 10 µM; 24 h; SM minimal medium; subpopulation (auxotrophy): LM
# Outline: as §1
row,SMILES,z-score of subpopulation abundance
1,Clc1ccc(CSC(Cn2ccnc2)c2ccc(Cl)cc2Cl)cc1 (stereo unspecified) [Sulconazole Nitrate],-2.53
2,COc1ccc(C2CNC(=O)C2)cc1OC1CCCC1 (stereo unspecified) [Rolipram],0.28
3,C[C@@H](NCCCc1cccc(C(F)(F)F)c1)c1cccc2ccccc12 [Cinacalcet HCl],3.33
4,Cc1cc(/C=C/c2ccc3cc(N(C)C)ccc3[n+]2C)c(C)n1-c1ccccc1 [pyrvinium],-0.19
5,CC(C)Cc1ccc(C(C)C(=O)O)cc1 (stereo unspecified) [Ibuprofen Lysine],-0.77
6,O=C(Cn1cnnn1)N[C@@H]1C(=O)N2C(C(=O)O)=C(CSc3nncs3)CS[C@H]12 [Ceftezole sodium],0.18
7,CC[N+](C)(C)c1cccc(O)c1 [Edrophonium chloride],-0.05
8,CN(C)CCCC1(c2ccc(F)cc2)OCc2cc(C#N)ccc21 (stereo unspecified) [Citalopram HBr],-0.05
9,CCCCCC(=O)O[C@]1(C(C)=O)CC[C@H]2[C@@H]3CCC4=CC(=O)CC[C@]4(C)[C@H]3CC[C@@]21C [Hydroxyprogesterone caproate],1.5
10,C[C@]12CCC(=O)C=C1[C@@H]1C[C@@H]1[C@H]1[C@@H]3[C@@H]4C[C@@H]4[C@@]4(CCC(=O)O4)[C@@]3(C)CC[C@@H]12 [Drospirenone],1.26
11,CC[C@H]1OC(=O)[C@H](C)[C@@H](O[C@H]2C[C@@](C)(OC)[C@@H](O)[C@H](C)O2)[C@H](C)[C@@H](O[C@@H]2O[C@H](C)C[C@H](N(C)C)[C@H]2O)[C@](C)(O)C[C@@H](C)/C(=N\OCOCCOC)[C@H](C)[C@@H](O)[C@]1(C)O [Roxithromycin],0.13
12,CCC(C)(C)c1ccc(CC(C)CN2C[C@@H](C)O[C@@H](C)C2)cc1 (stereo partly specified) [Amorolfine HCl],-0.63
13,CC(=O)N[C@H]1[C@H]([C@H](O)[C@H](O)CO)OC(C(=O)O)=C[C@@H]1NC(=N)N [Zanamivir],1.52
14,CCOc1cc(N)c([N+](=O)[O-])cc1C(=O)NC1CCN(CC2CC=CCC2)CC1 (stereo unspecified) [Cinitapride Hydrogen Tartrate],0.4
15,CCCCCNC(=N)N/N=C/c1c[nH]c2ccc(OC)cc12 [Tegaserod Maleate],1.85
16,CC(C)c1c(C(=O)Nc2ccccc2)c(-c2ccccc2)c(-c2ccc(F)cc2)n1CC[C@@H](O)C[C@@H](O)CC(=O)O [Atorvastatin],-0.19
17,COc1ccc(C(C)=O)c(O)c1 [Paeonol],0.14
18,Cc1cc(NS(=O)(=O)c2ccc(N)cc2)no1 [Sulfamethoxazole sodium],-1.48
19,NC12CC3CC(CC(C3)C1)C2 [Amantadine],0.28
20,CCC1=C(C)CN(C(=O)NCCc2ccc(S(=O)(=O)NC(=O)N[C@H]3CC[C@H](C)CC3)cc2)C1=O [Glimepiride],0.34
21,O=C(O)c1ccccc1C(=O)Nc1ccc(S(=O)(=O)Nc2nccs2)cc1 [Phthalylsulfathiazole],0.02
22,Clc1ccc(CCC(Cn2ccnc2)Sc2c(Cl)cccc2Cl)cc1 (stereo unspecified) [Butoconazole],-2.25
23,Cc1ccc(Sc2ccccc2N2CCNCC2)c(C)c1 [Vortioxetine],-0.16
24,CN(Cc1cnc2nc(N)nc(N)c2n1)c1ccc(C(=O)N[C@@H](CCC(=O)O)C(=O)O)cc1 [Methotrexate disodium],-1.46
25,CC[C@@H]1/C=C(\C)C[C@H](C)C[C@H](OC)[C@H]2O[C@@](O)(C(=O)C(=O)N3CCCC[C@H]3C(=O)O[C@H](/C(C)=C/[C@@H]3CC[C@H](Cl)[C@H](OC)C3)[C@H](C)[C@@H](O)CC1=O)[C@H](C)C[C@@H]2OC [Pimecrolimus],4.26
26,CN(Cc1cnc2nc(N)nc(N)c2n1)c1ccc(C(=O)N[C@@H](CCC(=O)O)C(=O)O)cc1 [Methotrexate],1.07
27,CCC[S+]([O-])c1ccc2[nH]c(NC(=O)OC)nc2c1 (stereo unspecified) [Albendazole Oxide],-0.25
28,COC(=O)C1=C(C)NC(C)=C(C(=O)OC)C1c1ccccc1[N+](=O)[O-] [Nifedipine],0.48

# Test system: Saccharomyces cerevisiae BY4741 SeMeCo community
# Assay: z-score of subpopulation abundance vs DMSO median, subpopulation auxotrophic for HM; higher = larger share of this subpopulation than in DMSO controls
# Conditions: 10 µM; 24 h; SM minimal medium; subpopulation (auxotrophy): HM
# Outline: as §1
row,SMILES,z-score of subpopulation abundance
1,Clc1ccc(CSC(Cn2ccnc2)c2ccc(Cl)cc2Cl)cc1 (stereo unspecified) [Sulconazole Nitrate],2.74
2,COc1ccc(C2CNC(=O)C2)cc1OC1CCCC1 (stereo unspecified) [Rolipram],-0.73
3,C[C@]12CC[C@@H]3c4ccc(O)cc4CC[C@H]3[C@@H]1CC[C@@H]2OC(=O)CCC1CCCC1 [Estradiol Cypionate],-0.34
4,C[C@@H](NCCCc1cccc(C(F)(F)F)c1)c1cccc2ccccc12 [Cinacalcet HCl],0.25
5,Cc1cc(/C=C/c2ccc3cc(N(C)C)ccc3[n+]2C)c(C)n1-c1ccccc1 [pyrvinium],-0.29
6,CC(C)Cc1ccc(C(C)C(=O)O)cc1 (stereo unspecified) [Ibuprofen Lysine],-1.04
7,O=C(Cn1cnnn1)N[C@@H]1C(=O)N2C(C(=O)O)=C(CSc3nncs3)CS[C@H]12 [Ceftezole sodium],-0.19
8,Nc1ccc(S(N)(=O)=O)cc1 [Sulfanilamide],-0.8
9,CCCN(CCC)CCc1cccc2c1CC(=O)N2 [Ropinirole HCl],0.44
10,CN(C)CCCC1(c2ccc(F)cc2)OCc2cc(C#N)ccc21 (stereo unspecified) [Citalopram HBr],-0.81
11,CN1CCCN=C1/C=C/c1cccs1 [Pyrantel Pamoate],0.03
12,CN(C)CCC[C@@]1(c2ccc(F)cc2)OCc2cc(C#N)ccc21 [Escitalopram Oxalate],-0.98
13,CC[C@H]1OC(=O)[C@H](C)[C@@H](O[C@H]2C[C@@](C)(OC)[C@@H](O)[C@H](C)O2)[C@H](C)[C@@H](O[C@@H]2O[C@H](C)C[C@H](N(C)C)[C@H]2O)[C@](C)(O)C[C@@H](C)/C(=N\OCOCCOC)[C@H](C)[C@@H](O)[C@]1(C)O [Roxithromycin],0.24
14,CCC(C)(C)c1ccc(CC(C)CN2C[C@@H](C)O[C@@H](C)C2)cc1 (stereo partly specified) [Amorolfine HCl],8.92
15,CC(=O)N[C@H]1[C@H]([C@H](O)[C@H](O)CO)OC(C(=O)O)=C[C@@H]1NC(=N)N [Zanamivir],0.87
16,CCOc1cc(N)c([N+](=O)[O-])cc1C(=O)NC1CCN(CC2CC=CCC2)CC1 (stereo unspecified) [Cinitapride Hydrogen Tartrate],0.24
17,CCC(=O)c1c(O)cc(O)cc1O [Flopropione],0.19
18,CCCCCNC(=N)N/N=C/c1c[nH]c2ccc(OC)cc12 [Tegaserod Maleate],1.48
19,CC(C)c1c(C(=O)Nc2ccccc2)c(-c2ccccc2)c(-c2ccc(F)cc2)n1CC[C@@H](O)C[C@@H](O)CC(=O)O [Atorvastatin],2.44
20,COc1ccc(C(C)=O)c(O)c1 [Paeonol],-0.35
21,Cc1cc(NS(=O)(=O)c2ccc(N)cc2)no1 [Sulfamethoxazole sodium],-0.51
22,COC(=O)C1=C(C)NC(C)=C(C(=O)OC(C)(C)CN(C)CCC(c2ccccc2)c2ccccc2)C1c1cccc([N+](=O)[O-])c1 (stereo unspecified) [Lercanidipine],0.81
23,NC1CCN(c2nc3c(cc2F)c(=O)c(C(=O)O)cn3-c2ccc(F)cc2F)C1 (stereo unspecified) [Tosufloxacin p-Toluenesulfonate Hydrate],-0.46
24,CC1(C)S[C@@H]2[C@H](NC(=O)[C@H](N)c3ccc(O)cc3)C(=O)N2[C@H]1C(=O)O [Amoxicillin],0.32
25,CCC1=C(C)CN(C(=O)NCCc2ccc(S(=O)(=O)NC(=O)N[C@H]3CC[C@H](C)CC3)cc2)C1=O [Glimepiride],0.24
26,O=C(O)c1ccccc1C(=O)Nc1ccc(S(=O)(=O)Nc2nccs2)cc1 [Phthalylsulfathiazole],0.77
27,CN(Cc1cnc2nc(N)nc(N)c2n1)c1ccc(C(=O)N[C@@H](CCC(=O)O)C(=O)O)cc1 [Methotrexate disodium],1.68
28,CN(Cc1cnc2nc(N)nc(N)c2n1)c1ccc(C(=O)N[C@@H](CCC(=O)O)C(=O)O)cc1 [Methotrexate],6.94
29,CCC[S+]([O-])c1ccc2[nH]c(NC(=O)OC)nc2c1 (stereo unspecified) [Albendazole Oxide],0.14
30,COC(=O)C1=C(C)NC(C)=C(C(=O)OC)C1c1ccccc1[N+](=O)[O-] [Nifedipine],-0.14

# Reference: the supplement of paper PMC8975748
